The record followed here is publication PMC5540273 (PLoS ONE, 2017).

Some test systems named below: S6K1; SBK1; SGK2; SGK3; SGK; SIK2; SIK; SLK; SNRK; SRC; SRMS; SRPK1; SRPK2; SRPK3; STK16; STK33; STK35.
Common to all, as to conditions: concentration: 1 μM, replicates: in singlicate; n = 1
Test [1] deals with T1, RSK4(Kin.Dom.1-N-terminal).
T1 construct: gene RPS6KA6

Test [2] has as its system T2, RSK4(Kin.Dom.2-C-terminal).
T2 construct: gene RPS6KA6

The subject of another test is T3, SNARK.
T3 construct: gene NUAK2
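Also: KINOMEscan kinase panel screen.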

Turning to `COc1cc2c(cc1OCCN1CCNCC1)ncc1c3ccc(C#N)cc3[nH]c21`, the “%Inh” value in test [1] is recorded as 73%; in test [2], 7%; with S6K1, 52%; with SBK1 it was 63%; in the test with SGK2 it was 46%; in the test on SGK3, 34%. Moreover, the “%Inh” value in the test with SGK is reported as 67%; in the test with SIK2 it was 79%; in the test on SIK, 18%; in the test with SLK it was 23%; in the test with SNARK it was 94.6%; with SNRK it was 12%. For the same compound, the “%Inh” value is given as 0% in the test on SRC; 19% with SRMS; 36% in the test with SRPK1; 0% in the test on SRPK2; 42% in the test on SRPK3; 9% in the test with STK16. Further, the “%Inh” value in the test on STK33 is listed as 19%; in the test with STK35, 0%.

Turning to `Nc1ncc(-c2ccc3nccc(-c4ccncc4)c3c2)cc1S(=O)(=O)N1CCOCC1` [GSK1627798], the “%Inh” value came to 14% in test [1]; 22% in [2]; 0% with S6K1; 3% with SBK1; 0% in the test on SGK2; 7% in the test on SGK3. Besides, the “%Inh” value is listed as 0% with SGK; 0% with SIK2; 0% with SIK; 36% with SLK; 8% in the test on SNARK; 0% in the test with SNRK. Further, the “%Inh” value is given as 0% in the test on SRC; 0% in the test on SRMS; 0% in the test with SRPK1; 0% in the test on SRPK2; 4% in the test with SRPK3; 22% with STK16. The “%Inh” value in the test with STK33 and in the test on STK35 was 0% throughout.

For the compound `Nc1ncc(-c2cccnc2)c2scc(-c3ccc4c(c3)CCN4C(=O)Cc3ccccc3)c12` [GSK683281], the “%Inh” value in test [1] was determined as 0%; in test [2], 26%; with S6K1, 0%; in the test with SBK1, 25%; with SGK2, 0%; with SGK3, 10%. Further, the “%Inh” value in the test with SGK is given as 0%; with SIK2, 4%; with SIK, 19%; in the test on SLK, 33%; in the test on SNARK, 4%; with SNRK, 1%. Moreover, the “%Inh” value in the test on SRC was determined as 37%; in the test with SRMS, 8%; with SRPK1 it was 32%; in the test with SRPK2, 0%; in the test with SRPK3, 28%; with STK16, 4%. The entries for the “%Inh” value in the test on STK33 and in the test on STK35 were 20% and 0%, respectively.

With `O=C(Nc1ccccc1F)NC1CCN(c2ccnc(Nc3ccc(F)cc3)n2)CC1` [GSK1379800], the “%Inh” value in [1] is recorded as 0%; in test [2], 6%; in the test on S6K1 it was 0%; in the test on SBK1, 0%; in the test on SGK2, 0%; in the test on SGK3, 9%. For the same compound, the “%Inh” value in the test on SGK is 0%; with SIK2, 0%; with SIK, 3%; in the test with SLK, 0%; in the test with SNARK, 0%; in the test with SNRK it was 0%. The “%Inh” value with SRC is reported as 0%; with SRMS it was 0%; in the test on SRPK1, 11%; in the test on SRPK2 it was 25%; in the test on SRPK3 it was 0%; with STK16, 16%. Also, the “%Inh” value in the test on STK33 and with STK35 was 0% in each case.

In the case of `CN(C)Cc1ccc(-c2ccc3c(Nc4ccc(Oc5ccccn5)cc4)ccnc3c2)o1` [GW567148], the “%Inh” value stood at 17% in [1]; 0% in test [2]; 5% with S6K1; 8% in the test on SBK1; 0% with SGK2; 0% in the test on SGK3. In addition, the “%Inh” value in the test with SGK is reported as 0%; with SIK2, 79%; in the test with SIK, 99.2%; with SLK, 31%; with SNARK it was 12%; with SNRK, 0%. The “%Inh” value was determined as 36% with SRC; 94.5% in the test on SRMS; 0% in the test on SRPK1; 0% in the test with SRPK2; 0% in the test on SRPK3; 0% with STK16. The “%Inh” value was 55% with STK33 and 66% in the test with STK35.

As for `Cc1ccc(C(=O)Nc2ccc(Nc3ccnc4cc(-c5nccs5)ccc34)cc2O)cc1.Cl` [GW494702], the “%Inh” value came to 0% in [1]; 0% in test [2]; 11% with S6K1; 6% in the test with SBK1; 0% in the test on SGK2; 0% in the test on SGK3. Moreover, the “%Inh” value in the test with SGK was determined as 11%; in the test on SIK2, 5%; in the test on SIK, 4%; in the test with SLK, 30%; in the test with SNARK, 10%; in the test on SNRK, 0%. The “%Inh” value in the test on SRC was 60%; with SRMS, 89%; in the test on SRPK1 it was 12%; in the test on SRPK2, 31%; with SRPK3, 13%; in the test on STK16 it was 0%. Moreover, the “%Inh” value in the test on STK33 is recorded as 9%; in the test with STK35 it was 0%.

Regarding `CCn1c(-c2nonc2N)nc2c(C#CC(C)(C)O)nc(OC[C@H](N)c3ccccc3)cc21` [GSK943949], the “%Inh” value amounted to 0% in test [1]; 0% in test [2]; 4% with S6K1; 0% with SBK1; 18% in the test on SGK2; 0% in the test on SGK3. Further, the “%Inh” value is reported as 6% in the test on SGK; 0% with SIK2; 2% with SIK; 6% in the test on SLK; 92.8% with SNARK; 0% in the test with SNRK. Besides, the “%Inh” value came to 1% in the test on SRC; 4% in the test on SRMS; 41% in the test on SRPK1; 0% in the test on SRPK2; 24% in the test on SRPK3; 9% in the test with STK16. Also, the “%Inh” value in the test with STK33 and with STK35 was 0% in each case.

For the compound `CC(C)c1nc(-c2cccc(NS(=O)(=O)c3c(F)cccc3F)c2F)c(-c2ccnc(Nc3ccc(N4CCOCC4)nc3)n2)s1` [GSK2008607], the “%Inh” value in test [1] is 10%; in test [2] it was 39%; with S6K1, 82%; with SBK1 it was 40%; in the test on SGK2, 9%; with SGK3, 28%. Besides, the “%Inh” value in the test with SGK turned out to be 40%; with SIK2, 91.3%; with SIK it was 99.5%; with SLK, 97%; in the test with SNARK, 29%; in the test with SNRK it was 0%. Besides, the “%Inh” value was determined as 100% with SRC; 99.5% in the test with SRMS; 38% in the test on SRPK1; 0% in the test with SRPK2; 0% with SRPK3; 46% with STK16. The “%Inh” value with STK33 stood at 83%; in the test with STK35, 36%.

Take `O=C(O)C(F)(F)F.O=C(O)C(F)(F)F.O=c1[nH]ccc2nc(N[C@@H]3CCCNC3)nc(Nc3ccc(S(=O)(=O)N4CCOCC4)cc3)c12` [GSK2177277]: the “%Inh” value in test [1] stood at 99.4%; in [2], 52%; with S6K1, 98.8%; in the test with SBK1 it was 92.7%; with SGK2, 96.1%; in the test on SGK3, 99.2%. Moreover, the “%Inh” value amounted to 88% with SGK; 84% in the test with SIK2; 78% with SIK; 98.4% in the test on SLK; 99.6% with SNARK; 72% with SNRK. Further, the “%Inh” value was found to be 96.7% with SRC; 0% in the test with SRMS; 100% in the test with SRPK1; 65% in the test on SRPK2; 95.2% in the test on SRPK3; 99.3% in the test on STK16. Moreover, the “%Inh” value was determined as 98.6% in the test with STK33 and 98% in the test on STK35.

Regarding `O=C(Nc1cccc(-c2nn3ncccc3c2-c2ccnc(Nc3ccccc3)n2)c1)c1c(F)cccc1F` [GSK198271], the “%Inh” value is on record as 1% in test [1]; 22% in [2]; 0% in the test on S6K1; 13% in the test with SBK1; 0% in the test with SGK2; 4% in the test on SGK3. For the same compound, the “%Inh” value in the test with SGK is listed as 0%; in the test with SIK2 it was 6%; with SIK it was 44%; with SLK, 95%; in the test with SNARK it was 32%; in the test with SNRK, 45%. Moreover, the “%Inh” value stood at 62% in the test on SRC; 94.9% with SRMS; 32% in the test on SRPK1; 0% in the test on SRPK2; 0% with SRPK3; 7% in the test on STK16. The “%Inh” value in the test with STK33 was 0%; in the test on STK35, 79%.
